Among the data in PubChem BioAssay (NCI) are growth values, retold here.

This is part of a sample that, as a whole, favours compounds with a hit. Of some 83,000 tested, about 20% had one in any assay.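 96-well plates, one dose, 48 hours. Percent growth reported; active if below 10.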 A number with no mark means an inactive call. The source made the active and inactive calls.

Common to all, as to experiment: NCI-60 one-dose screen, 48 h (100 = growth as untreated, 0 = no growth, -100 = all killed)
One test relates to SK-MEL-2 melanoma. As to conditions: 10 µM unless noted.
Another test concerns EKVX NSCLC. As to conditions: 10 µM unless noted.
Another test deals with SN12C renal. As to conditions: 10 µM unless noted.
The next test relates to UO-31 renal. As to conditions: 10 µM unless noted.
A further test has as its system TK-10 renal. As to conditions: 10 µM unless noted.
A further test relates to A498 renal. As to conditions: 10 µM unless noted.
Another test deals with CCRF-CEM leukemia. As to conditions: 10 µM unless noted.
The subject of the next test is MOLT-4 leukemia. As to conditions: 10 µM unless noted.
Another test relates to SR leukemia. As to conditions: 10 µM unless noted.
The test system of another test is OVCAR-8 ovarian. As to conditions: 10 µM unless noted.
A further test deals with OVCAR-5 ovarian. As to conditions: 10 µM unless noted.
The next test has as its system OVCAR-4 ovarian. As to conditions: 10 µM unless noted.
The test system of a further test is SK-OV-3 ovarian. As to conditions: 10 µM unless noted.
A further test concerns IGROV1 ovarian. As to conditions: 10 µM unless noted.
The test system of another test is OVCAR-3 ovarian. As to conditions: 10 µM unless noted.
The subject of another test is HS 578T breast. As to conditions: 10 µM unless noted.
In the next test the test system is NCI/ADR-RES ovarian. As to conditions: 10 µM unless noted.
The test system of a further test is ACHN renal. As to conditions: 10 µM unless noted.
A further test concerns CAKI-1 renal. As to conditions: 10 µM.
Another test concerns RPMI-8226 leukemia. As to conditions: 10 µM unless noted.

Turning to `COc1ccc(NC(=O)Nc2ccc(-c3ccc(OC)c(OC)c3)nc2C)cc1`, the growth was 79.6% in the test with SK-MEL-2 melanoma; 91.1% in the test on EKVX NSCLC; 64.4% with SN12C renal; 81.7% in the test with UO-31 renal; 60.4% in the test with TK-10 renal; 71.9% in the test with A498 renal. Also, the growth is 97.2% in the test on CCRF-CEM leukemia; 85.6% in the test on MOLT-4 leukemia; 57.3% in the test on SR leukemia; 47.4% in the test with OVCAR-8 ovarian; 98% in the test with OVCAR-5 ovarian; 29.5% with OVCAR-4 ovarian. Moreover, the growth is 74.8% with SK-OV-3 ovarian; 77.1% in the test with IGROV1 ovarian; 102% in the test with OVCAR-3 ovarian; 40% in the test with HS 578T breast; 85% with NCI/ADR-RES ovarian.
For `COCCNC(C(=O)c1ccccc1)c1ccccc1` (configuration not stated), the growth in the test on SK-MEL-2 melanoma is 107%; with EKVX NSCLC, 99.2%; in the test with SN12C renal, 100%; with UO-31 renal, 97.7%; in the test on ACHN renal, 106%; in the test with CAKI-1 renal it was 102%. For the same compound, the growth in the test with A498 renal was 88.4%; in the test with CCRF-CEM leukemia it was 101%; in the test on MOLT-4 leukemia, 98.6%; in the test with SR leukemia, 109%; in the test on RPMI-8226 leukemia it was 98.4%; in the test with OVCAR-8 ovarian it was 97.7%. Further, the growth is 95.1% with OVCAR-5 ovarian; 105% with OVCAR-4 ovarian; 101% in the test with SK-OV-3 ovarian; 102% in the test with IGROV1 ovarian; 104% with OVCAR-3 ovarian; 100% with HS 578T breast.
On to `NCC(=O)NS(=O)(=O)OC[C@H]1O[C@@H](n2cnc3c(N)ncnc32)[C@H](O)[C@@H]1O`, for which the growth with SK-MEL-2 melanoma was -34.4% (active); with EKVX NSCLC it was 44.1%; in the test on SN12C renal, 1.03% (active); with UO-31 renal it was 6.08% (active); with ACHN renal, 11.8%; in the test with CAKI-1 renal, 5.11% (active). Further, the growth is -58.8% (active) with A498 renal; 21.7% in the test on CCRF-CEM leukemia; 1.15% (active) in the test on MOLT-4 leukemia; 9.93% (active) in the test with SR leukemia; 18% in the test on RPMI-8226 leukemia; -11.9% (active) in the test with OVCAR-8 ovarian. For the same compound, the growth in the test on OVCAR-5 ovarian was 0.292% (active); in the test on OVCAR-4 ovarian it was -22.1% (active); with SK-OV-3 ovarian it was 6.28% (active); in the test with IGROV1 ovarian, 11.7%; in the test with OVCAR-3 ovarian, 10%; in the test on HS 578T breast, 16.1%. In addition, the growth in the test on NCI/ADR-RES ovarian was 2.07% (active).
As for `C#CCn1c(-c2cc(OC)c(OC)cc2Br)nc(-c2ccccc2)c1-c1ccccc1`, the growth was 28.1% with SK-MEL-2 melanoma; 37.4% in the test on EKVX NSCLC; 69.6% in the test on SN12C renal; 33.9% with UO-31 renal; 67.1% with TK-10 renal; 39.2% in the test with CCRF-CEM leukemia. The growth is 31.6% in the test with MOLT-4 leukemia; 16.4% in the test on SR leukemia; 48.9% with RPMI-8226 leukemia; 57.4% in the test on OVCAR-8 ovarian; 77.5% in the test with OVCAR-5 ovarian; 63.2% in the test on OVCAR-4 ovarian. Further, the growth was 16% in the test with SK-OV-3 ovarian; 40.9% in the test on IGROV1 ovarian; 9.74% (active) in the test with OVCAR-3 ovarian; 66.8% in the test on HS 578T breast; 10.2% in the test with NCI/ADR-RES ovarian.
With `COc1ccc(/C=C2/C(=O)Nc3cc(Cl)c(-c4csc(N)n4)cc32)cc1`, the growth with SK-MEL-2 melanoma is 35%; with EKVX NSCLC, 46.5%; in the test with SN12C renal, 59.6%; with UO-31 renal, 55.6%; in the test on TK-10 renal it was 84.4%; in the test on A498 renal it was 25.1%. Moreover, the growth in the test on CCRF-CEM leukemia was 31.7%; in the test with MOLT-4 leukemia it was 28.2%; with SR leukemia, 18.4%; in the test on OVCAR-8 ovarian, 61.8%; in the test on OVCAR-5 ovarian, 85%; in the test with OVCAR-4 ovarian, 70.1%. Also, the growth in the test on SK-OV-3 ovarian is 48.5%; with IGROV1 ovarian, 56.1%; in the test with HS 578T breast it was 45.7%; with NCI/ADR-RES ovarian it was 32.2%.
In the case of `O=S(=O)(CCN1CCOCC1)Nc1cncc(-c2ccc3ncnc(Nc4ccc(F)c(Cl)c4)c3c2)c1`, the growth in the test with SK-MEL-2 melanoma is 81.5%; with EKVX NSCLC it was 44.7%; in the test on SN12C renal, 66.7%; with UO-31 renal it was 51.9%; in the test with ACHN renal, 45.2%; with CAKI-1 renal, 72.3%. Further, the growth with A498 renal was 73.1%; in the test on CCRF-CEM leukemia, 57.1%; with MOLT-4 leukemia it was 71.7%; in the test on SR leukemia, 90%; in the test with RPMI-8226 leukemia, 82.4%; with OVCAR-8 ovarian it was 72.8%. The growth is 69.3% in the test on OVCAR-5 ovarian; 82.2% in the test on OVCAR-4 ovarian; 33.5% in the test on SK-OV-3 ovarian; 10.8% in the test with IGROV1 ovarian; 50.6% in the test with OVCAR-3 ovarian; 37% in the test with HS 578T breast. Also, the growth in the test with NCI/ADR-RES ovarian was 87.3%.
On to `O=C1C(Cl)=C(Nc2ccccc2)C(=O)C(Cl)=C1Nc1ccccc1`, for which the growth in the test on SK-MEL-2 melanoma is 113%; in the test with EKVX NSCLC it was 114%; in the test on SN12C renal it was 109%; with UO-31 renal, 94.2%; in the test with ACHN renal, 109%; in the test with CAKI-1 renal it was 106%. The growth with A498 renal is 78.6%; in the test on CCRF-CEM leukemia, 103%; in the test with MOLT-4 leukemia, 114%; with SR leukemia, 111%; with RPMI-8226 leukemia it was 107%; in the test with OVCAR-8 ovarian, 103%. Also, the growth in the test with OVCAR-5 ovarian is 112%; in the test on OVCAR-4 ovarian, 115%; in the test with SK-OV-3 ovarian it was 108%; in the test on IGROV1 ovarian, 110%; in the test with OVCAR-3 ovarian, 119%.
Turning to `CN[C@@H](CCCNC(N)=NC/C=C(/C)CCC=C(C)C)C(=O)N(C)[C@@H](CCCNC(N)=NCC=C(C)C)C(=O)N[C@H](C)[C@H](OS(=O)(=O)O)c1ccc(OS(=O)(=O)O)c(COS(=O)(=O)O)c1`, the growth in the test with SK-MEL-2 melanoma was 105%; with EKVX NSCLC, 113%; in the test on SN12C renal it was 101%; in the test with UO-31 renal it was 97.6%; in the test on ACHN renal, 113%; in the test on CAKI-1 renal it was 106%. Moreover, the growth with A498 renal was 87%; with CCRF-CEM leukemia, 102%; in the test with MOLT-4 leukemia, 96.9%; in the test with SR leukemia it was 114%; in the test on RPMI-8226 leukemia, 92.9%; in the test on OVCAR-8 ovarian, 98.4%. The growth with OVCAR-5 ovarian is 113%; in the test on OVCAR-4 ovarian it was 120%; in the test on SK-OV-3 ovarian it was 110%; with IGROV1 ovarian, 110%; with OVCAR-3 ovarian, 107%; with HS 578T breast, 97.3%. Further, the growth in the test on NCI/ADR-RES ovarian was 105%.
